Screening results (PubChem)
Only some compounds are listed: those with a hit (about 32% of all), similar ones and a draw of the others.
CYP2C9 inhib – inhibitors of human CYP2C9. CYP2C9 Supersomes, luciferin-H conversion, luminescence. inhibition, % at 5 µM. P11712. 96,000 compounds, 20% hits;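 active = blocking of liver enzyme CYP2C9 beyond about 50% at 5 µM, limit read from the data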
Target sequence (P11712 whole entry, looked up): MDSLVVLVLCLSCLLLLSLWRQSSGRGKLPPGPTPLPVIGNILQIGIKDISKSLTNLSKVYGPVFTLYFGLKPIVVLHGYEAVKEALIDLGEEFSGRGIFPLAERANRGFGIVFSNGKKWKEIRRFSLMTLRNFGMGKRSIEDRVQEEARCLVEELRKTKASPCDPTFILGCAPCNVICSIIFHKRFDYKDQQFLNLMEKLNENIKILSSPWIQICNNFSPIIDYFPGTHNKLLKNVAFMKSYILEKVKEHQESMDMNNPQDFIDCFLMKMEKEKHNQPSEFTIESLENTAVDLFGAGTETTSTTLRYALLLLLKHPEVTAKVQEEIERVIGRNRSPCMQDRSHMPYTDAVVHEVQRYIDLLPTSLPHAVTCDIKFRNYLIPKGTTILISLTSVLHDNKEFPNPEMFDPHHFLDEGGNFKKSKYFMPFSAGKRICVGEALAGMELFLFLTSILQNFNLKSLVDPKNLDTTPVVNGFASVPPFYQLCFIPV
CYP2C19 inh – blocks human cytochrome P450 2C19; CYP2C19 Supersomes, luciferin-H EGE luminescence, 30 min; AID 778; 96,000 compounds, 21% hits; inhibition, % at 5 µM; P33261;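 active = CYP2C19 inhibition above a set limit at 5 µM in the primary screen, cut at about 50% in these data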
PostGolgi ctrl – growth of the yeast control strain, post-Golgi counter-screen; efflux-deficient yeast background strain, growth absorbance A615, 16 h; inhibition, % at 10 µM; 98,000 compounds, 5% hits
CYP2C19 act – cytochrome P450 2C19 (human) activation. P33261. recombinant CYP2C19, luciferin-H EGE luminescence; active compounds read high; 0 = fully inhibited enzyme, 1 = untreated enzyme. activation factor at 5 µM. 96,000 tested, under 10 active. AID 1025;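 active = activation factor of at least 2 at 5 µM in the primary screen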
CYP2C9 activ – CYP2C9 (human) activation. P11712. recombinant CYP2C9, luciferin-H conversion, luminescence; active compounds read high; factor 1 = untreated enzyme, 0 = blocked. activation factor at 5 µM. 96,000 compounds, 1.4% hits. AID 1024;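 active = activation factor of 2 or more for CYP2C9 at a 5 µM dose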
PostGolgi yeast – growth inhibition of a yeast mutant, post-Golgi transport screen; post-Golgi transport phenotypic cell assay; 98,000 compounds, 0.9% hits; AID 739; inhibition, % at 10 µM;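 note: yeast cells grown in 1536-well plates; yeast grown about 18 h at 30C before absorbance read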
Numbers stand for hits; 0 = inactive; - = no result given. Cut-off read from the data, not from the text of the source, unless noted: active = inhibition above about 30%; inactive = the rest.

SMILES	CYP2C9 inhib	CYP2C19 inh	PostGolgi ctrl	CYP2C19 act	CYP2C9 activ	PostGolgi yeast
CCOC(=O)Cn1nnnc1C(C(C)C)N(Cc1cccs1)Cc1cc2cc(C)ccc2[nH]c1=O (stereo unspecified)	64	84	0	0	0	0
Cc1cccc(N2CCN(C(=O)CS(=O)(=O)Cc3nc(-c4ccccc4F)oc3C)CC2C)c1 (stereo unspecified)	87	56	0	0	0	0
Cc1ccc(C(=O)O/N=C(\N)c2ccc(Br)cc2)cc1C	0	0	0	0	0	0
COc1ccc(CNC(=O)C2CCN(S(=O)(=O)c3ccc(-c4nn[nH]n4)cc3)CC2)cc1	65.0	0	0	0	0	0
Cc1ccc(C(C)C)c(OCCCN2C(=O)NC(C)(C)C2=O)c1	54.1	89.9	0	0	0	0
Cc1noc(NS(=O)(=O)c2ccc(NC(=O)CSc3nnc(-c4ccccc4)n3C3CCCCC3)cc2)c1C	0	0	0	0	0	0
CCCNC(=O)c1cnc(Sc2ncc(C(F)(F)F)cc2Cl)n1C	71	0	0	0	0	0
S=c1[nH]ncn1-c1ccccn1	0	0	0	0	0	0
O=C1c2ccccc2NC(c2ccccn2)N1c1ccc(Cl)cc1 (stereo unspecified)	62.9	0	0	0	0	0
CCCCn1c(=O)c(-c2ccccc2)c(O)c2ccccc21	0	0	32	0	0	0
CC(C)Cc1nc(N2CCN(C(=O)Cc3ccccc3)CC2)c(C#N)c2c1COC(C)(C)C2	0	0	-	0	0	-
Fc1ccccc1N1CCN(CCCNc2ccc3nncn3n2)CC1	0	0	0	0	0	0
Cn1cccc1Cc1nnc(SCC(N)=O)n1-c1ccc(F)cc1	0	0	0	0	0	0
COc1ccc(C(=O)Oc2ccc3c(c2)OCO3)cc1OC	0	0	0	0	0	0
COc1nc(C)nc2c1sc(=S)n2C	0	0	0	0	0	0
CC(=O)c1cc(C#N)c(SCC(=O)OC(C)(C)C)nc1C	0	0	0	0	0	0
Cc1onc(-c2ccccc2)c1C(=O)Nc1cccnc1	50.1	0	0	0	0	0
CN1CCN(C2=C(Cl)C(=O)N(Cc3ccccc3)C2=O)CC1	0	64	0	0	0	0
O=C(NC1CC2CCC1C2)C1CCN(S(=O)(=O)c2ccc(-c3nn[nH]n3)cc2)CC1 (stereo unspecified)	86.6	0	0	0	0	0
O=S(=O)(Nc1ccccc1Cl)c1ccc(F)cc1	51	89	0	0	0	0
CCOc1ccc(N(C(=O)Nc2ccccc2)C2=NCCC2)cc1	0	0	0	0	0	0
COc1ccccc1N1CCN(S(=O)(=O)c2cc(C)sc2C)CC1	0	0	0	0	0	0
O=C(NCc1ccoc1)c1ccc(NC(=O)c2ccccc2Cl)cc1	0	0	0	0	0	0
Cc1nc(NNC(=O)c2ccc(Cl)cc2Cl)cc(-c2ccccc2)n1	51	0	0	0	0	0
O=C(CNS(=O)(=O)c1ccc(C(=O)N2CCCCC2)cc1)N1CCCCC1	0	0	0	0	0	0
SMILES	CYP2C9 inhib	CYP2C19 inh	PostGolgi ctrl	CYP2C19 act	CYP2C9 activ	PostGolgi yeast
CCCCOC(=O)Nc1ccccc1C(=O)OC	0	0	0	0	0	0
C=CCn1c(SCCOc2ccc(OC)cc2)nnc1C(C)NC(=O)c1ccc(OC)cc1 (stereo unspecified)	0	0	0	0	0	0
Cc1ccc(-n2c(CNc3ccc(F)cc3)nnc2SCC(=O)NCc2ccco2)cc1	61	0	0	0	0	0
CN(C)c1nccc(Nc2ccccc2)c1C#N	0	50.9	0	0	0	0
Cc1cccc(N2CCN(CC(=O)NCC3CCCCC3)CC2)c1C	0	0	0	0	0	0
COc1ccc(NC(=O)CCC2COc3ccccc3O2)c(OC)c1 (stereo unspecified)	0	83.1	0	0	0	0
COC(=O)c1ccc(COC(=O)c2ccc(S(=O)(=O)N3CCC(C)CC3)cc2)o1	69	0	0	0	0	0
COc1cccc(C(=O)OCn2nnc3ccccc3c2=O)c1	0	81.0	0	0	0	0
CCC(C(=O)Nc1ccccc1-c1ccccc1)c1ccccc1 (stereo unspecified)	0	0	0	0	0	0
CC(C)COC(=O)C1[C@H]2C(=O)N(Cc3cccs3)C[C@]23C=C[C@H]1O3 (stereo partly specified)	0	0	0	0	0	0
Cc1cc2oc(C(=O)NCc3ccc4c(c3)OCO4)c(C)c2cc1C	55.1	0	0	0	0	0
CC(C)N1C(=O)C2C(c3ccccc3O)NC(C)(C(=O)O)C2C1=O (stereo unspecified)	0	0	0	0	0	0
Nn1c(SCC(=O)N2CCOCC2)nnc1-c1ccccc1Cl	0	0	0	0	0	0
Fc1ccc(C(c2nnnn2C2CCCC2)N2CCN(Cc3ccccc3)CC2)cc1 (stereo unspecified)	0	0	0	0	0	0
Cc1ccc(NC(=O)C2CCN(S(C)(=O)=O)CC2)cc1C	0	0	0	0	0	0
CCOC(=O)C1=C(CC)NC2=C(C(=O)CCC2)C1c1ccc(OC)c(OC)c1 (stereo unspecified)	0	50.1	0	0	0	0
CCOC(=O)CNC(=O)Cn1cnc2c(nnn2-c2ccc(C)cc2)c1=O	0	0	0	0	0	0
Cc1cccc(CSC2=NCCN2C(=O)c2ccc(Br)o2)c1	0	72.9	0	0	0	0
c1cc2c(cc1Nc1nc(-c3ccc4c(c3)OCO4)cs1)OCCO2	87	73	0	0	0	0
CCOC(=O)c1snc(C(=O)NC2CCCCC2)c1N	0	0	0	0	0	0
COc1ccccc1NC(=O)CSc1nnc(Cc2cccn2C)n1CCc1ccccc1	0	0	0	0	0	0
O=C(NC1CCCCCC1)C1CCN(S(=O)(=O)c2ccc(F)cc2)CC1	0	0	0	0	0	0
CCCC(=O)n1nc(-c2cccnc2)nc1N	0	0	0	0	0	0
Cc1ccc(S(=O)(=O)NCC(=O)N(CC(=O)NC2CCCCC2)CC2CCCO2)cc1 (stereo unspecified)	0	0	0	0	0	0
COc1ccc(NC(=O)c2cc(OC)c(OC)c(OC)c2)cn1	0	56	0	0	0	0
SMILES	CYP2C9 inhib	CYP2C19 inh	PostGolgi ctrl	CYP2C19 act	CYP2C9 activ	PostGolgi yeast
N#Cc1ccc(NC(=O)C2CC(c3ccc(F)cc3)=NO2)cc1 (stereo unspecified)	0	0	0	0	0	0
COCCN(CCOC)S(=O)(=O)c1ccc(C(=O)Nc2nc(-c3ccncc3)cs2)cc1	69	56	0	0	0	0
O=c1c2ccccc2nc(CSc2ncnc3nc[nH]c23)n1-c1cccc(C(F)(F)F)c1	0	0	0	0	0	0
CCn1c(SCC(=O)N2CCOCC2)nc(O)cc1=O	0	0	0	0	0	0
CCN(CCNC(=O)C1CCN(S(=O)(=O)c2cccc3cccnc23)CC1)c1ccccc1	0	0	0	0	3	0
COc1ccc(-c2ccnc(-c3ccc(OCCCF)cc3)n2)cc1	51.2	0	0	0	0	0
COC(=O)c1ccccc1NC(=O)CN1CCC(n2nnc3cc(F)ccc32)CC1	0	0	0	0	0	0
